# Unmarked numbers belong to inactive results.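 The calls were made as follows: active = MAPPIT score above the 99th percentile of random reference set scores in the same batch; inactive = at or below it.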
# B1: Snp (protein)
# chain: MALIKLARQLGLIDTIYVDGARPDPNNDPEESFNEDEVTEANSVPAKSKKSRKSKRLAMQPYSYVIAVDFEATCWEKQAPPEWREAEIIEFPAVLVNLKTGKIEAEFHQYILPFESPRLSAYCTELTGIQQKTVDSGMPLRTAIVMFNEWLRNEMRARNLTLPKMNKSNILGNCAFVTWTDWDFGICLAKECSRKGIRKPAYFNQWIDVRAIYRSWYKYRPCNFTDALSHVGLAFEGKAHSGIDDAKNLGALMCKMVRDGALFSITKDLTPYQQLNPRFVL
# B2: peg (protein)
# chain: MKLSAVLLAIALLALSLVQCLGLPDPSTKCVMECDTQEYRSICAADDKGSTKTYRNLCVMKTENCLQNANFQKISDKECP
# B3: Sce (protein)
# chain: MTSLDPAPNKTWELSLYELQRKPQEVITDSTEIAVSPRSLHSELMCPICLDMLKKTMTTKECLHRFCSDCIVTALRSGNKECPTCRKKLVSKRSLRADPNFDLLISKIYPSREEYEAIQEKVMAKFNQTQSQQALVNSINEGIKLQSQNRPQRFRTKGGGGGGGGGGNGNGAANVAAPPAPGAPTAVGRNASNQMHVHDTASNDSNSNTNSIDRENRDPGHSGTSAASAITSASNAAPSSSANSGASTSATRMQVDDASNPPSVRSTPSPVPSNSSSSKPKRAMSVLTSERSEESESDSQMDCRTEGDSNIDTEGEGNGELGINDEIELVFKPHPTEMSADNQLIRALKENCVRYIKTTANATVDHLSKYLAMRLTLDLGADLPEACRVLNFCIYVAPQPQQLVILNGNQTLHQVNDKFWKVNKPMEMYYSWKKT
# B4: GstE14 (protein)
# chain: MSQPKPILYYDERSPPVRSCLMLIKLLDIDVELRFVNLFKGEQFQKDFLALNPQHSVPTLVHGDLVLTDSHAILIHLAEKFDEGGSLWPQEHAERMKVLNLLLFECSFLFRRDSDFMSATVRQGFANVDVAHHERKLTEAYIIMERYLENSDFMAGPQLTLADLSIVTTLSTVNLMFPLSQFPRLRRWFTAMQQLDAYEANCSGLEKLRQTMESVGSFQFPSSSAVVTEKVE
# B5: rst (protein)
# chain: MLHTMQLLLLATIVGMVRSSPYTSYQNQRFAMEPQDQTAVVGARVTLPCRVINKQGTLQWTKDDFGLGTSRDLSGFERYAMVGSDEEGDYSLDIYPVMLDDDARYQCQVSPGPEGQPAIRSTFAGLTVLVPPEAPKITQGDVIYATEDRKVEIECVSVGGKPAAEITWIDGLGNVLTDNIEYTVIPLPDQRRFTAKSVLRLTPKKEHHNTNFSCQAQNTADRTYRSAKIRVEVKYAPKVKVNVMGSLPGGAGGSVGGAGGGSVHMSTGSRIVEHSQVRLECRADANPSDVRYRWFINDEPIIGGQKTEMVIRNVTRKFHDAIVKCEVQNSVGKSEDSETLDISYAPSFRQRPQSMEADVGSVVSLTCEVDSNPQPEIVWIQHPSDRVVGTSTNLTFSVSNETAGRYYCKANVPGYAEISADAYVYLKGSPAIGSQRTQYGLVGDTARIECFASSVPRARHVSWTFNGQEISSESGHDYSILVDAVPGGVKSTLIIRDSQAYHYGKYNCTVVNDYGNDVAEIQLQAKKSVSLLMTIVGGISVVAFLLVLTILVVVYIKCKKRTKLPPADVISEHQITKNGGVSCKLEPGDRTSNYSDLKVDISGGYVPYGDYSTHYSPPPQYLTTCSTKSNGSSTIMQNNHQNQLQLQQQQQQSHHQHHTQTTTLPMTFLTNSSGGSLTGSIIGSREIRQDNGLPSLQSTTASVVSSSPNGSCSNQSTTAATTTTTHVVVPSSMALSVDPRYSAIYGNPYLRSSNSSLLPPPTAV
# B6: Mabi (protein)
# chain: MEHHQIYRHKKFDMGRKIEKCDLQLKEELISRSGTPCTSRSPFDAANQSVSLGFSDQDADFPPLPKRRRLGSSSSSVSYQSASPIITEAIQDIFKYHVNMVRKFPKKERSPKDQERRNKNTIACRMSRRKKKFDDLQIEQQYKECSDEHLKIAEQSLRARVYLNHLKQLVKQEDHPLVSSRRVPEENTKSNFSIDYLIGGIKQEHA
# B7: insv (protein)
# chain: MENQYQRIVSATAREDSQARRSKPLFLNAWSQTSSVDFEVLRSISAPDPQVEVENRALRDKVRYLEAKLQQHKDLLSQIHATSARMQQASSLLAESRPPTPPAVQSHHILTPPSSEICAPAQNPQILDYKIISAPDDADAIEIRLAAESLNSLSTSADSDRLEICLGDENHQQSNHHNSQQQYRISNGIKRDGSSESADTPLQFIKRRKLQEIQLQEEIPRQNIKLPAKPQVKARNGSFTDLNKGQQQNMDNVMVSIGPNNTCVPASVFENINWSVCSLATRKLLVTIFDRETLATHSMTGKPSPAFKDQDKPLKRMLDPGKIQDIIFAVTHKCNASEKEVRNAITTKCADENKMMKIQNVKRRSSGIKHEKENII
# B8: Acp1 (protein)
# chain: MKFAVAVIFTLALAMGVQSSVIPLLSQVAGHGLSYTAVSGPAVVASPWAVPAAHWPAAVNVASWPPAAIHAAAPAVLAAPAPAVVAAHAPSVVVAPVAHSGVYTAQTRGAIHTAPLAGHIQSVASINAAPAPGTL
# B9: hfp (protein)
# chain: MGSNDRASRSPRSDDQREISDMPATKRTRSDSGKSTDSKIPYLSQPLYDLKQTGDVKFGPGTRSALLGLLGGALPKLSSEQHDLVSKAKKYAMEQSIKMVLMKQTLAHQQQQLATQRTQVQRQQALALMCRVYVGSISFELKEDTIRVAFTPFGPIKSINMSWDPITQKHKGFAFVEYEIPEGAQLALEQMNGALMGGRNIKVGRPSNMPQAQQVIDEVQEEAKSFNRIYVASIHPDLSEEDIKSVFEAFGPILYCKLAQGTSLHTHKGYGFIEYANKQAMDEAIASMNLFDLGGQLLRVGRSITPPNALACPTTNSTMPTAAAVAAAAATAKIQALDAVASNAVLGLSQNTPVMAAGAVVTKVGAMPVVSAATSAAALHPALAQAAPALLPPGIFQAPTPVAPSLLGVPAGLQPLQAVVPTLPPPALLATPTLPMTVGGVGVGLVPTVATLAGAEASKGAAAAAALSAAANNAAVTAANLSENIKKAHEKQQEELQKKLMDEGDVQTLQQQENMSIKGQSARQLVMQRLMRPVDSRVIILRNMVGPEDVDETLQEEIQEECSKFGTVSRVIIFNEKQTENEDDDEAEIIVKIFVEFSAGAEAMRGKEALDGRFFGGRRVVAELYDQGIFDQGDLSG
# B10: Hrb27C (protein)
# chain: MEEDERGKLFVGGLSWETTQENLSRYFCRFGDIIDCVVMKNNESGRSRGFGFVTFADPTNVNHVLQNGPHTLDGRTIDPKPCNPRTLQKPKKGGGYKVFLGGLPSNVTETDLRTFFNRYGKVTEVVIMYDQEKKKSRGFGFLSFEEESSVEHVTNERYINLNGKQVEIKKAEPRDGSGGQNSNNSTVGGAYGKLGNECSHWGPHHAPINMMQGQNGQMGGPPLNMPIGAPNMMPGYQGWGTSPQQQQYGYGNSGPGSYQGWGAPPGPQGPPPQWSNYAGPQQTQGYGGYDMYNSTSTGAPSGPSGGGSWNSWNMPPNSAGPTGAPGAGAGTATDMYSRAQAWATGGPSTTGPVGGMPRTGPGNSASKSGSEYDYGGYGSGYDYDYSNYVKQEGASNYGAGPRSAYGNDSSTQPPYATSQAV
# B11: eEF1beta (protein)
# chain: MAFGDVTTPQGLKELNAFLADNSYISGYTPSKADLSVFDALGKAPSADNVNVARWYRHIASFEAAERAAWSGTPLPQLAGGKPTVAAAAKPAADDDDDVDLFGSDDEEDEEAERIKQERVAAYAAKKSKKPALIAKSSVLLDVKPWDDETDMKEMENNVRTIEMDGLLWGASKLVPVGYGINKLQIMCVIEDDKVSIDLLQEKIEEFEDFVQSVDIAAFNKI
# B12: Pof (protein)
# chain: MDSKRAALESGDGPDAKRLDTTDDQDKEASGGDGSQVMLAKHVAPYTGHGCTPPMESYLFEPTPAGSQLLPWKTSVDLDNDAELEKPTSDKKPDTAKLSRRELAKMRREHTLRALALERELTNKPGQTPASEVLLVRFPDPEITAPMLAGLSKDIRDVVLPISVAPRYCLVHLKAGADVEATICDINRVRFGTGHLRAELKPFSDEEQAEFIDPCSLYVGNIPFNMTTSAIKAYFANAMRVDIGVLKREKRARYAFVRYASPDQTMEAFKELVDSPLNSRTLTVRYRRLRKRAGMPMVQCATSFQALQSPNGDDDNTDCKVISPPPLESIIISDSDNCSDSSGNGKEDGKRKKKINEQEREIEKLKRQMAEYGAIIKSLQFRQNSLEDTFIPDLTPKVEPSVNPTGCLLGSNAVHLMRDIKKECDYLGIPDPVPATKPTTQAQDDSQKKAKRSCFGRLFTGPFRRGTSAMKTADEYEKDDRLEELYAQLERDPDP
# B13: ORMDL (protein)
# chain: MTSIAGGHGEANPNSSWLSARGFWLAYLLGLLSVHLLFLSVPFVSIPWAWTATNLLHNAAHLYFLHVIKGAPWLSTENDPSRRWTHWEQIDDGVQMTTTRKFLTAVPIVLFLLTCLYTRNNTEHFIPNFISLVVVTLPKLPQFHGVRLFNINKY
# B14: H15 (protein)
# chain: MLLSNQPANTKPQQTPSPSQTQNFKSKLQQQIVSAAAAAAANIANGSSHHHHHQNHHHHHPLNNHHNHNHNQHNISFATDFSIAAIMARGGNAPSSREPSERSLSPASVERYSGQDADDDVDVDVVDCSDSEMPSATAAAAAAATTAAAAAAALQAQQQARQALRVAQQQQQQQQQQRQQTHHHATTGKQQRQHHNHHSSNTNNSSNSGNSNTNSKSSSQRGRSAAAVGAAATPSPPPPPPSQSPEELERLSPEESPAQQPTPKIVGSCNCDDLTPVQCHLETKELWDKFHELGTEMIITKSGRRMFPTVRVSFSGPLRQIQPADRYAVLLDVVPLDSRRYRYAYHRSSWLVAGKADPPPPSRIYAHPDCPLSPEALRKQVVSFEKVKLTNNEMDKSGQVVLNSMHRYQPRIHLVRLSHGQSIPGSPKELQDMDHKTFVFPETVFTAVTAYQNQLITKLKIDSNPFAKGFRDSSRLSDFDRDPMDAFFFDQHMRTAPLRFFPDPLMSQLTPQEADAASMALLEKARQHLQMFGRSPYTEMLLPHLYQRSAAPPPPPPAPHLSAFQLGMWQQQWPQLTAGFLASANQQAALALAAAGANRTPPPSMAVAPPAPATPTSSCGSASPDLRARPQLNHYPQRFSPYQVPQHQASPPASNRAESP
# Legend:
# Assay in all cases: MAPPIT interaction score (arbitrary units); higher = stronger binary interaction signal, active = hit call of the paper
# pip = details: MAPPIT configuration: N-N; pair source set: Lit-BS-16
# ras = details: MAPPIT configuration: N-N; pair source set: Finley_Y2H
# ord = details: MAPPIT configuration: N-N; pair source set: Lit-BM-16
# poly = details: MAPPIT configuration: N-C; pair source set: screen_3
# rst = details: pair source set: Lit-BM-16
# sip2 = details: MAPPIT configuration: N-N; pair source set: Curagen_low_conf
# sac = details: MAPPIT configuration: N-N; pair source set: RRS
# spir = details: pair source set: RRS
# rux = details: MAPPIT configuration: N-N; pair source set: Finley_Y2H
# sqd = details: MAPPIT configuration: N-C; pair source set: Lit-BM-16
# ox = details: MAPPIT configuration: N-N; pair source set: Curagen_low_conf
# salr = details: MAPPIT configuration: N-N; pair source set: Finley_Y2H
# saturn = details: MAPPIT configuration: N-C; pair source set: screen_4
# otp = details: MAPPIT configuration: N-N; pair source set: screen_2
# 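Also: HEK293T cells with Epo stimulation, STAT-responsive firefly luciferase reporter, fold induction versus unstimulated cells divided by the larger fold induction of two negative controls lacking either bait or prey.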
binder,measurement,setting,value
B1,MAPPIT interaction score,pip,-0.236
B2,MAPPIT interaction score,ras,-1.69
B3,MAPPIT interaction score,ord,1.68
B4,MAPPIT interaction score,poly,-0.119
B5,MAPPIT interaction score,rst; MAPPIT configuration: N-C,1.64
same,MAPPIT interaction score,rst; MAPPIT configuration: N-N,0.661
B6,MAPPIT interaction score,sip2,0.378
B7,MAPPIT interaction score,sac,-0.275
B8,MAPPIT interaction score,spir; MAPPIT configuration: N-C,0.0271
same,MAPPIT interaction score,spir; MAPPIT configuration: N-N,0.686
B9,MAPPIT interaction score,rux,0.808
B10,MAPPIT interaction score,sqd,2.4
B11,MAPPIT interaction score,ox,0.286
B12,MAPPIT interaction score,salr,0.283
B13,MAPPIT interaction score,saturn,0.115
B14,MAPPIT interaction score,otp,0.104
